Assay results: PubChem BioAssay
Several values for one entry are separate records, joined by “and”; a condition that tells them apart may be missing. Equal values may be shown once. Inconclusive results are not listed. Activity calls are given as the source filed them. Unless noted, no cut-off is given here; in the data, nearly all actives have AC50 up to about 30 µM.

What was measured:
[1] = growth inhibition of DIPG glioma cells, dose response, cell-based, SU-DIPG-XIII, MIPE4.0, CellTiter-Glo, qHTS (AID 1347061; cut-off not given, nearly all actives have AC50 up to about 37 µM;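 note: cells exposed to compound for 48 hours before readout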); conditions: SU-DIPG-XIII viability, CellTiter-Glo ATP luminescence
[2] = growth inhibition of DIPG glioma cells, dose response, cell-based, JHH-DIPG-1, MIPE4.0, CellTiter-Glo, qHTS (AID 1347062; cut-off not given, nearly all actives have AC50 up to about 27 µM;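 for AC50: cells exposed to compound for two days before readout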); conditions: JHH-DIPG-1 viability, CellTiter-Glo ATP luminescence
[3] = growth inhibition of DIPG glioma cells, dose response, cell-based, SU-DIPG-IV, MIPE4.0, CellTiter-Glo, qHTS (AID 1347063); conditions: SU-DIPG-IV viability, CellTiter-Glo ATP luminescence;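 note: compound exposure lasted 48 hours before the viability readout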
[4] = SU-DIPG-VI glioma cell viability, MIPE4.0 library, CellTiter-Glo luminescence, qHTS (AID 1347066); conditions: CellTiter-Glo ATP luminescence;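 note: cells exposed to compound for 48 hours before readout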
[5] = viability loss in pontine glioma line – cell-based, SU-DIPG-XXV, MIPE5.0, CellTiter-Glo, qHTS, dose response (AID 1347065; cut-off not given, nearly all actives have AC50 up to about 26 µM;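 note: cells exposed to compound for 48 hours before ATP readout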); conditions: CellTiter-Glo ATP luminescence
[6] = JHH-DIPG-1 glioma cell viability, MIPE5.0 library, CellTiter-Glo luminescence, qHTS (AID 1347067; cut-off not given, nearly all actives have AC50 up to about 26 µM;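 note: cells exposed to compound for 48 hours before readout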); conditions: JHH-DIPG-1 glioma viability, CellTiter-Glo ATP luminescence
[7] = SU-DIPG-XXV glioma cell viability, MIPE5.0 library, qHTS (AID 1347068; cut-off not given, nearly all actives have IC50 up to about 30 µM;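 for IC50: cells exposed to compound for 48 hours before viability readout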)
[8] = sensitizers of A549 cells to miR-34 induction, primary screen, imaging, A549 dox-inducible miR-34, nuclei and caspase counts (AID 1347080;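 active = compounds whose cell count with miR-34 switched on is under 0.7 times the count with it off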); conditions: A549 miR-34 inducible, Hoechst nuclei count, 48 h
[9] = survival rescue of mitochondrial mutant cells in low glucose, primary screen, MELAS cybrids, Rieske KO mouse fibroblasts, CellTiter-Glo (AID 1508586;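 active = mean z-score across replicates of 1.96 or higher in either the MELAS or the Rieske mutant cell line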;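 note: z relative to plate mean and SD of compound and empty wells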)
[10] = stronger effect = lower value, cell number ratio, induced over uninduced
[11] = measured here: relative caspase fold change +Dox/-Dox
[12] = measured here: total cells with miR-34 induction, stronger effect = lower value
[13] = measured here: total cells without miR-34 induction
[14] = MELAS cybrid survival, CellTiter-Glo 48 h, stronger effect = higher value
[15] = Rieske KO mouse fibroblast survival, CellTiter-Glo 72 h

CCN1C[C@H](C)n2c(c(O)c3c(=O)n(Cc4ccc(F)c(Cl)c4)nc(C(=O)NC)c32)C1=O
outcome [1]: inactive
outcome [2]: inactive
outcome [3]: inactive
outcome [4]: inactive

c1nc2nc(Nc3ccc(N4CCOCC4)cc3)nc(NC3CCCCC3)c2[nH]1
AC50 [1]: 9.35 µM (active)
AC50 [2]: 16.6 µM (active)
AC50 [3]: 14.8 µM (active)
AC50 [5]: 2.09 µM (active)
AC50 [4]: 8.33 µM (active)
AC50 [6]: 5.9 µM (active)
outcome [7]: inactive

CN(C)c1nc(Cc2ccc(NC(=O)c3ccc(C(F)(F)F)cc3)cc2)nc(N(C)C)c1CC(=O)O
outcome [1]: inactive
outcome [2]: inactive
outcome [3]: inactive
outcome [4]: inactive

Cc1cnn(C)c1C(=O)Nc1cc(Nc2ccc3c(/C=C/c4ccccn4)n[nH]c3c2)ccc1F
AC50 [1]: 13.2 µM (active)
AC50 [2]: 18.7 µM (active)
AC50 [3]: 14.8 µM (active)
AC50 [4]: 18.7 µM (active)

CCC(CC)[C@H](NC(C)=O)[C@@H]1[C@H](O)[C@@H](C(=O)O)C[C@H]1N=C(N)N
outcome [1]: inactive
outcome [2]: inactive
outcome [3]: inactive
outcome [4]: inactive

COC1=C2C[C@@H](C)C[C@H](OC)[C@H](O)[C@@H](C)/C=C(\C)[C@H](OC(N)=O)[C@@H](OC)/C=C/C=C(\C)C(=O)NC(=CC1=O)C2=O
AC50 [1]: 0.372 µM (active)
AC50 [2]: 0.296 µM (active)
AC50 [3]: 0.526 µM (active)
AC50 [4]: 2.35 µM (active)

N#CC1(c2cccc(C(=O)Nc3cc(Oc4ccc5nc(NC(=O)C6CC6)sc5n4)ccc3F)c2Cl)CC1
AC50 [1]: 0.935 µM (active)
AC50 [2]: 18.7 µM (active)
AC50 [5]: 0.833 µM (active)
outcome [4]: inactive

CC(C(C)N1CC(=O)NC(=O)C1)N1CC(=O)NC(=O)C1 (configuration not stated)
outcome [1]: inactive
outcome [2]: inactive
outcome [3]: inactive
outcome [4]: inactive
outcome [6]: inactive
outcome [7]: inactive

CC(O)C1C(=O)N2C(C(=O)O)=C(SC3CNC(C(=O)N(C)C)C3)C(C)C12 (configuration not stated)
outcome [1]: inactive
outcome [2]: inactive
outcome [3]: inactive
outcome [4]: inactive
fold change [8, 10]: 0.9 (inactive) and 0.956 (inactive)
fold change [8, 11]: 2.32 and 0.899
cell count [8, 12]: 9280 and 7430
cell count [8, 13]: 10300 and 7780
z-score [9, 14]: -0.432 (inactive)
z-score [9, 15]: 0.361

Clc1cccc(-c2nnnn2Cc2cccnc2)c1Cl
outcome [1]: inactive
outcome [2]: inactive
outcome [3]: inactive
outcome [4]: inactive

N[C@H]1CN(c2c(F)cc3c(=O)c(C(=O)O)cn(C4C[C@H]4F)c3c2Cl)CC12CC2 (some centres not stated)
outcome [1]: inactive
outcome [2]: inactive
outcome [3]: inactive
outcome [4]: inactive

CC(C)CN(C[C@@H](O)[C@H](Cc1ccccc1)NC(=O)O[C@H]1CO[C@H]2OCC[C@H]21)S(=O)(=O)c1ccc(N)cc1
AC50 [1]: 20.9 µM (active)
outcome [2]: inactive
outcome [3]: inactive
AC50 [4]: 23.5 µM (active)
z-score [9, 14]: 0.705 (inactive)
z-score [9, 15]: 0.765

O=C(Nc1ncc(SCCN2CCCC2)s1)[C@]1(c2ccc(S(=O)(=O)C3CC3)cc2)C[C@H]1C1CCCCC1
outcome [1]: inactive
AC50 [2]: 14.8 µM (active)
AC50 [5]: 9.34 µM (active)
AC50 [4]: 20.9 µM (active)
AC50 [6]: 11.8 µM (active)
IC50 [7]: 20.9 µM (active)

O=C(O)C(O)Cc1ccc(O)c(O)c1 (configuration not stated)
outcome [1]: inactive
outcome [2]: inactive
outcome [3]: inactive
outcome [4]: inactive
outcome [7]: inactive
fold change [8, 10]: 0.928 (inactive)
fold change [8, 11]: 0.6
cell count [8, 12]: 9530
cell count [8, 13]: 10300
z-score [9, 14]: -0.385 (inactive)
z-score [9, 15]: 0.0393

CCCCCCCCCCCCc1ccc(S(=O)(=O)Nc2nncs2)cc1
outcome [1]: inactive
outcome [2]: inactive
outcome [3]: inactive
outcome [4]: inactive
outcome [7]: inactive
fold change [8, 10]: 0.927 (inactive)
fold change [8, 11]: 1.16
cell count [8, 12]: 8010
cell count [8, 13]: 8650
z-score [9, 14]: 0.533 (inactive)
z-score [9, 15]: 0.0837

C=C1/C(=C/C=C2\CCCC3(C)[C@@H]([C@H](C)/C=C/C=C/C(O)(CC)CC)CC[C@@H]23)C[C@@H](O)C[C@@H]1O (some centres not stated)
AC50 [1]: 18.7 µM (active)
AC50 [2]: 20.9 µM (active)
AC50 [3]: 16.6 µM (active)
outcome [7]: inactive

CC(C)(O)Cn1c(NC(=O)c2ccc(-c3cn[nH]c3)s2)nc2cc(CN3CCOCC3)ccc21
AC50 [1]: 2.64 µM (active)
AC50 [2]: 0.743 µM (active)
AC50 [3]: 1.48 µM (active)
AC50 [4]: 2.64 µM (active)

CN[C@H]1[C@H](O[C@@H]2[C@H](O[C@@H]3[C@@H](O)[C@@H](O)[C@@H](N=C(N)N)[C@@H](O)[C@H]3N=C(N)N)O[C@H](C)[C@@]2(O)C=O)O[C@@H](CO)[C@@H](O)[C@H]1O
outcome [1]: inactive
outcome [2]: inactive
outcome [3]: inactive
outcome [4]: inactive

CNC(=O)CN1CCC(Oc2cc3c(Nc4cccc(Cl)c4F)ncnc3cc2OC)CC1
outcome [1]: inactive
outcome [2]: inactive
outcome [3]: inactive
outcome [4]: inactive
outcome [6]: inactive
outcome [7]: inactive
fold change [8, 10]: 0.965 (inactive)
fold change [8, 11]: 1.05
cell count [8, 12]: 5230
cell count [8, 13]: 5420
z-score [9, 14]: -0.464 (inactive)
z-score [9, 15]: -0.429

OC[C@H]1O[C@@H](OCCc2ccc(O)cc2)[C@H](O)[C@@H](O)[C@@H]1O
outcome [1]: inactive
outcome [2]: inactive
outcome [3]: inactive
outcome [4]: inactive
